# The supplement of paper PMC8728848
# About 410 targets per protein were measured; listed, in parts, are those with the strongest signals and a random draw of the rest.
# B1: PpFlo3 (Pichia pastoris) (protein)
# chain: MGSSHHHHHHSSGLVPRGSHMQESGNGTTSDTAYACDIGATPFDGFNATIYQYQASDDNSIQDPVFMSTGYLQRNQLHSTTGVTNPGFNIFTAGVATTTLYGIPNVNYQNMLLELKGYFRADASGNYGLSLRNIDDSAILFFGRETAFECCNENLIPLDEAPTDYSLFTIKEGEASTNPDSYTYTQYLEAGRYYPVRTFFANIRTRAVFNFTMTLPDGSELTDFQNYIFQFGALNQ
# Key:
# Experiment in all cases: glycan array binding signal (z-score within array); higher = stronger binding
# Conditions in all cases: glycan notation: IUPAC condensed, linker removed
# Fuc(a1-2)Gal(b1-3)GalNAc = biological target: Fuc(a1-2)Gal(b1-3)GalNAc
# In short: (§1)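 Glycan array data were curated from 3228 arrays in the Consortium for Functional Glycomics database and kept only where the protein sequence was available. Glycan names were converted to IUPAC-condensed notation, and columns mapping to the same glycan were averaged. The binding signal is a within-array Z-score, averaged across arrays of the same protein sequence at different concentrations or buffers and across linkers. Negative Z-scores can be read as non-binding.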
# [1] = biological target: Fuc(a1-2)Gal(b1-3)GalNAc(a1-3)[Fuc(a1-2)]Gal(b1-4)GlcNAc
# In short: as §1
# Fuc(a1-2)Gal(b1-4)GlcNAc = biological target: Fuc(a1-2)Gal(b1-4)GlcNAc
# In short: as §1
# [2] = biological target: Fuc(a1-2)Gal(b1-4)GlcNAc(b1-2)Man(a1-3)[Fuc(a1-2)Gal(b1-4)GlcNAc(b1-2)Man(a1-6)]Man(b1-4)GlcNAc(b1-4)[Fuc(a1-6)]GlcNAc
# In short: as §1
# [3] = biological target: Fuc(a1-2)Gal(b1-4)[Fuc(a1-3)]GlcNAc
# In short: as §1
# [4] = biological target: Fuc(a1-2)Gal(b1-4)[Fuc(a1-3)]GlcNAc(b1-3)Gal(b1-4)[Fuc(a1-3)]GlcNAc(b1-3)Gal(b1-4)[Fuc(a1-3)]GlcNAc
# In short: as §1
# Fuc(a1-2)Gal6S(b1-4)Glc = biological target: Fuc(a1-2)Gal6S(b1-4)Glc
# In short: as §1
# [5] = biological target: Fuc(a1-2)[Gal(a1-3)]Gal(b1-3)GlcNAc(b1-2)Man(a1-3)[Fuc(a1-2)[Gal(a1-3)]Gal(b1-3)GlcNAc(b1-2)Man(a1-6)]Man(b1-4)GlcNAc(b1-4)GlcNAc
# In short: as §1
# [6] = biological target: Fuc(a1-2)[GalNAc(a1-3)]Gal
# In short: as §1
# [7] = biological target: Fuc(a1-2)[GalNAc(a1-3)]Gal(b1-3)GlcNAc(b1-3)GalNAc
# In short: as §1
# [8] = biological target: Fuc(a1-2)[GalNAc(a1-3)]Gal(b1-4)GlcNAc(b1-3)Gal(b1-4)GlcNAc(b1-3)Gal(b1-4)GlcNAc
# In short: as §1
# [9] = biological target: Fuc(a1-3)[Gal(b1-4)]GlcNAc(b1-4)Gal(b1-4)[Fuc(a1-3)]GlcNAc
# In short: as §1
# [10] = biological target: Fuc(a1-3)[Gal(b1-4)]GlcNAc(b1-6)GalNAc
# In short: as §1
# Gal(a1-4)Gal(b1-4)GlcNAc = biological target: Gal(a1-4)Gal(b1-4)GlcNAc
# In short: as §1
# Gal(b1-3)GlcNAc = biological target: Gal(b1-3)GlcNAc
# In short: as §1
# [11] = biological target: Gal(b1-3)GlcNAc(b1-3)GalNAc
# In short: as §1
# Gal(b1-4)Glc6S = biological target: Gal(b1-4)Glc6S
# In short: as §1
# [12] = biological target: Gal(b1-4)GlcNAc(b1-2)Man(a1-3)[Man(a1-6)]Man(b1-4)GlcNAc(b1-4)GlcNAc
# In short: as §1
# Gal(b1-6)Gal = biological target: Gal(b1-6)Gal
# In short: as §1
# [13] = biological target: Gal3S(b1-3)[Fuc(a1-4)]GlcNAc
# In short: as §1
# Gal3S6S(b1-4)GlcNAc = biological target: Gal3S6S(b1-4)GlcNAc
# In short: as §1
# Gal3S6S(b1-4)GlcNAc6S = biological target: Gal3S6S(b1-4)GlcNAc6S
# In short: as §1
# GalNAc(b1-3)GalNAc = biological target: GalNAc(b1-3)GalNAc
# In short: as §1
# [14] = biological target: Glc(a1-4)Glc(a1-4)Glc(a1-4)Glc
# In short: as §1
# Glc(b1-4)Glc = biological target: Glc(b1-4)Glc
# In short: as §1
# [15] = biological target: GlcNAc(b1-2)[GlcNAc(b1-4)]Man(a1-3)[GlcNAc(b1-2)Man(a1-6)]Man(b1-4)GlcNAc(b1-4)GlcNAc
# In short: as §1
# GlcNAc(b1-3)Gal(b1-4)Glc = biological target: GlcNAc(b1-3)Gal(b1-4)Glc
# In short: as §1
# GlcNAc(b1-3)GalNAc = biological target: GlcNAc(b1-3)GalNAc
# In short: as §1
# GlcNAc(b1-3)Man = biological target: GlcNAc(b1-3)Man
# In short: as §1
# [16] = biological target: GlcNAc(b1-3)[GlcNAc(b1-6)]GalNAc
# In short: as §1
# [17] = biological target: Man(a1-2)Man(a1-6)[Man(a1-3)]Man(a1-6)[Man(a1-2)Man(a1-2)Man(a1-3)]Man(b1-4)GlcNAc(b1-4)GlcNAc
# In short: as §1
# Neu5Ac(a2-3)Gal = biological target: Neu5Ac(a2-3)Gal
# In short: as §1
# [18] = biological target: Neu5Ac(a2-3)Gal(b1-4)[Fuc(a1-3)]GlcNAc(b1-3)Gal(b1-4)[Fuc(a1-3)]GlcNAc(b1-3)Gal(b1-4)[Fuc(a1-3)]GlcNAc
# In short: as §1
# [19] = biological target: Neu5Ac(a2-3)[GalNAc(b1-4)]Gal(b1-4)GlcNAc
# In short: as §1
# [20] = biological target: Neu5Ac(a2-6)Gal(b1-4)GlcNAc
# In short: as §1
# [21] = biological target: Neu5Ac(a2-6)Gal(b1-4)GlcNAc(b1-2)Man(a1-3)[Man(a1-6)]Man(b1-4)GlcNAc(b1-4)GlcNAc
# In short: as §1
# [22] = biological target: Neu5Ac(a2-6)Gal(b1-4)GlcNAc(b1-2)Man(a1-6)[GlcNAc(b1-2)Man(a1-3)]Man(b1-4)GlcNAc(b1-4)GlcNAc
# In short: as §1
# [23] = biological target: Neu5Ac(a2-8)Neu5Ac(a2-3)Gal(b1-3)GalNAc(b1-4)[Neu5Ac(a2-8)Neu5Ac(a2-3)]Gal(b1-4)Glc
# In short: as §1
# [24] = biological target: Neu5Ac9Ac(a2-3)Gal(b1-3)GlcNAc
# In short: as §1
# Neu5Gc(a2-3)Gal(b1-4)Glc = biological target: Neu5Gc(a2-3)Gal(b1-4)Glc
# In short: as §1
binder,measurement,setting,value
B1,glycan array binding signal (z-score),Fuc(a1-2)Gal(b1-3)GalNAc,-0.256
same,glycan array binding signal (z-score),[1],-0.217
same,glycan array binding signal (z-score),Fuc(a1-2)Gal(b1-4)GlcNAc,-0.242
same,glycan array binding signal (z-score),[2],-0.263
same,glycan array binding signal (z-score),[3],4.84
same,glycan array binding signal (z-score),[4],4.32
same,glycan array binding signal (z-score),Fuc(a1-2)Gal6S(b1-4)Glc,-0.279
same,glycan array binding signal (z-score),[5],-0.259
same,glycan array binding signal (z-score),[6],-0.298
same,glycan array binding signal (z-score),[7],-0.014
same,glycan array binding signal (z-score),[8],-0.303
same,glycan array binding signal (z-score),[9],2.75
same,glycan array binding signal (z-score),[10],-0.238
same,glycan array binding signal (z-score),Gal(a1-4)Gal(b1-4)GlcNAc,-0.139
same,glycan array binding signal (z-score),Gal(b1-3)GlcNAc,-0.201
same,glycan array binding signal (z-score),[11],-0.296
same,glycan array binding signal (z-score),Gal(b1-4)Glc6S,4.38
same,glycan array binding signal (z-score),[12],-0.233
same,glycan array binding signal (z-score),Gal(b1-6)Gal,-0.281
same,glycan array binding signal (z-score),[13],5.08
same,glycan array binding signal (z-score),Gal3S6S(b1-4)GlcNAc,-0.27
same,glycan array binding signal (z-score),Gal3S6S(b1-4)GlcNAc6S,-0.269
same,glycan array binding signal (z-score),GalNAc(b1-3)GalNAc,5.1
same,glycan array binding signal (z-score),[14],-0.242
same,glycan array binding signal (z-score),Glc(b1-4)Glc,-0.246
same,glycan array binding signal (z-score),[15],4.67
same,glycan array binding signal (z-score),GlcNAc(b1-3)Gal(b1-4)Glc,-0.291
same,glycan array binding signal (z-score),GlcNAc(b1-3)GalNAc,-0.266
same,glycan array binding signal (z-score),GlcNAc(b1-3)Man,6.76
same,glycan array binding signal (z-score),[16],1.75
same,glycan array binding signal (z-score),[17],-0.271
same,glycan array binding signal (z-score),Neu5Ac(a2-3)Gal,-0.283
same,glycan array binding signal (z-score),[18],-0.266
same,glycan array binding signal (z-score),[19],-0.272
same,glycan array binding signal (z-score),[20],-0.282
same,glycan array binding signal (z-score),[21],-0.281
same,glycan array binding signal (z-score),[22],4.82
same,glycan array binding signal (z-score),[23],-0.017
same,glycan array binding signal (z-score),[24],-0.267
same,glycan array binding signal (z-score),Neu5Gc(a2-3)Gal(b1-4)Glc,-0.276
